POLB inh = blocks human DNA polymerase beta activity; P06746; Pol beta primer extension/strand displacement, fluorescence kinetic; Potency, µM (titrated, usually from 114 µM), for inactives: at the top dose activity change, negative = inhibition, most hits filed as inhibitors; 340,000 compounds, 1.3% hits; note: % is set by controls: 0 for no effect and ±100 for the full control effect
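Homogeneous kinetic assay of primer extension and strand displacement by 10 nM Pol beta, preincubated 15 min at room temperature with compound before 50 nM substrate (final) was added. Read at 0 and 10 min; four-parameter Hill fit.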
FEN1 inhibitor = human FEN1 inhibition; Recombinant FEN1 flap cleavage, fluorescence, 15 min; P39748; 390,000 compounds, 0.35% hits; AID 588795; Potency, µM (titrated, usually from 114 µM), for the others: at the highest dose activity change, negative = inhibition, actives largely listed as inhibitors; note: % is set by controls: 0 for no effect and ±100 for the full control effect; nearly all actives have a fitted effect of over 65% in size
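Read-out was taken twice, immediately and after 15 min, following addition of 50 nM substrate to 10 nM FEN1 that had sat with test compound for 15 min at room temperature. Curves came from a four-parameter Hill model.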
POLI inh = inhibitors of human DNA polymerase iota. Pol iota fluorescent replication assay, 10 min. Potency, µM (series often up to 115 µM), inactives show at the highest dose activity, negative = inhibition, usual class: inhibitors. Q9UNA4. 390,000 compounds, 1% hits
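Pol iota at 10 nM preincubated 15 min with compounds at room temperature; reaction started with fluorescent substrate, 50 nM final. Fluorescence read kinetically at 0 and 10 min; buffer-only wells as negative control.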
POLH inh = inhibitors of human DNA polymerase eta; AID 588591; Potency, µM (doses to about 114 µM), for inactives: top-dose activity change, negative = inhibition, actives largely listed as inhibitors; 390,000 compounds, 1.2% hits; Q9Y253; recombinant Pol eta, fluorescent DNA replication assay; note: % is set by controls: 0 for no effect and ±100 for the full control effect
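Pol eta (10 nM) was preincubated with compounds for 15 min at room temperature, after which fluorescent replication substrate (50 nM final) was added to start the reaction. Fluorescence was read kinetically at 0 and 10 min.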
WRN helicase inh-1 = WRN helicase (human) inhibition | AID 651768 | WRN helicase unwinding, fluorescent forked duplex, kinetic | Q14191 | 360,000 compounds, 0.46% hits | Potency, µM (top dose mostly 114 µM), without a hit: at the highest dose activity change, negative = inhibition, most hits filed as inhibitors; note: % is set by controls: 0 for no effect and ±100 for the full control effect; nearly all actives have a fitted effect of over 55% in size
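Kinetic fluorescence helicase assay: unwinding of a quenched forked DNA duplex (100 nM final) with 2 mM ATP final raises red fluorescence (525/598 nm). Compounds sat 15 min at room temperature with 20 nM WRN beforehand.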
Pol kappa inh = DNA polymerase kappa (human) inhibition. 400,000 compounds, 0.53% hits. purified Pol kappa, fluorescent DNA synthesis assay, 10 min. Q9UBT6. Potency, µM (series often up to 107 µM), for the others: top-dose activity, negative = inhibition, actives largely listed as inhibitors; note: % is set by controls: 0 for no effect and ±100 for the full control effect
Target sequence (Q9UBT6 whole entry, looked up): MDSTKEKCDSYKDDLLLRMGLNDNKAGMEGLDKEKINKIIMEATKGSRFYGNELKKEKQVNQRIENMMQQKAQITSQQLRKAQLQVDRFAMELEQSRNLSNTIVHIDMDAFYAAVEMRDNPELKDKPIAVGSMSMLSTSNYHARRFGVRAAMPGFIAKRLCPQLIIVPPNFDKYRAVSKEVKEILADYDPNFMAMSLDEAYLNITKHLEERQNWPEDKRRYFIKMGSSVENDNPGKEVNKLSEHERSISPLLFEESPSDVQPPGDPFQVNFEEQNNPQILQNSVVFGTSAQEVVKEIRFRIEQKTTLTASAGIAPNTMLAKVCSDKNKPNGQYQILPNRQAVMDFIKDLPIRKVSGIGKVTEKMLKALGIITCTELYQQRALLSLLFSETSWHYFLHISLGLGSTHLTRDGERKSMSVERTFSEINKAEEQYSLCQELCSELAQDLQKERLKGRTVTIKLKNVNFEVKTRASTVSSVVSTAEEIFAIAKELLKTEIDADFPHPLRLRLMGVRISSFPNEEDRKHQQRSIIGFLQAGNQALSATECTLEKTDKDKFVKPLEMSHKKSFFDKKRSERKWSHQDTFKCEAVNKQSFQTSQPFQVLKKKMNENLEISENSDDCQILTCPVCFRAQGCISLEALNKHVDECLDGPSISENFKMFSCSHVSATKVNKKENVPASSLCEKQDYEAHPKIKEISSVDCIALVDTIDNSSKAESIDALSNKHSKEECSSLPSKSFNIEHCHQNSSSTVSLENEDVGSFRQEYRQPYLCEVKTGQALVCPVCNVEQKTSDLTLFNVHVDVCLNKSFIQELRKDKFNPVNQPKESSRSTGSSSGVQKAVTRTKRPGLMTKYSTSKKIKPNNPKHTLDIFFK
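Enzyme at 10 nM met test compounds for 15 min at room temperature. Substrate addition (50 nM final) began the reaction, which was monitored by fluorescence at 0 and 10 min.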
WRN helicase inh-2 = WRN helicase inhibition, cherry-pick retest | shares compounds with WRN helicase inh-1 | Potency, µM (doses to about 57.1 µM), inactives show top-dose activity, negative = inhibition, actives largely listed as inhibitors | 610 compounds, 63% hits | WRN helicase DNA unwinding, fluorescence kinetic; note: nearly all actives have a fitted effect of over 65% in size
TO DNA binding = counter-screen for WRN helicase inhibitors: DNA binding; Potency, µM (titrated, usually from 57.1 µM), without a hit: top-dose activity change, negative = inhibition, most hits filed as inhibitors; 610 compounds, 10% hits; thiazole orange DNA binding displacement, fluorescence; AID 720499; shares compounds with WRN helicase inh-1;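 note: drop in dye fluorescence marks compound binding to DNA; % is set by controls: 0 for no effect and ±100 for the full control effect; nearly all actives have a fitted effect of over 60% in size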
BLM counter = blocks human BLM helicase in WRN counterscreen; AID 720503; 610 compounds, 60% hits; Recombinant BLM helicase DNA unwinding, red fluorescence; Potency, µM (titrated, usually from 57.1 µM), inactives show at the highest dose activity change, negative = inhibition, most hits filed as inhibitors; shares compounds with WRN helicase inh-1; note: nearly all actives have a fitted effect of over 60% in size
An asterisk follows results filed as active; i = inactive; ? = inconclusive; . = no result shown; [ ] = remark or other dose. Rows were chosen to be rich in hits. Some 2.4% of all compounds tested hit in one or more screens of this group. Calls come from the whole dose curve; as a rule, active = well fitted curve in the direction sought with a large enough effect; inconclusive = small, poorly fitted or top-dose-only effect, or another doubt; inactive = no such curve, though single readings can be large; an effect the other way counts as inactive or inconclusive. Potency is the fitted concentration of half-maximal effect.

SMILES | POLB inh | FEN1 inhibitor | POLI inh | POLH inh | WRN helicase inh-1 | Pol kappa inh | WRN helicase inh-2 | TO DNA binding | BLM counter
COC(=O)C1=C(C)NC(C)=C(C(=O)OCCCN2CCC(c3ccccc3)(c3ccccc3)CC2)C1c1cccc([N+](=O)[O-])c1 (stereo not drawn) | . | . | . | . | . | 4.3%[19.4 µM] | . | . | .
COc1ccc(-c2ccc(F)cc2)cc1C1C2C=CCC(C)C2C(=O)N1Cc1ccccc1 (stereo not drawn) | . | -7.6% | 11.2% | . | . | -8.9% | . | . | .
O=C1C(=Cc2cn(-c3ccccc3)nc2-c2ccc(OCc3ccccc3)cc2)SC(=S)N1CCS(=O)(=O)O | . | . | . | . | 25.1µM* | . | 10.8µM* | -29.1% | 6.81µM*
COc1ccccc1CNC(=O)CN1C(=O)CSc2ccc(S(=O)(=O)N3CCCCC3)cc21 | -0.7% | 4.7% | -22.7% | -3.3% | . | -5.5%[60.1 µM] | . | . | .
COc1cc(/C=N/Nc2nc(Nc3ccccc3)nc(-n3nc(C)cc3C)n2)cc(OC)c1OC | -3.0% | -8.7% | -14.3% | -24.9% | ? | -33.7% | 6.81µM* | 78.1% | 2.71µM*
COc1ccc(C2=CC(=O)C[C@H](c3ccc(OC)cc3)C2)cc1 | . | 5.9% | 8.4% | -23.7% | 5.7% | -1.6% | . | . | .
O=C1Nc2c(Cl)cccc2C1=O | . | . | . | . | -2.9% | . | . | . | .
COc1ccc(N(Cc2ccccc2)C(=O)c2nc(S(C)(=O)=O)ncc2Cl)cc1 | -6.0% | 9.3% | -15.4% | -1.0% | . | -13.7% | . | . | .
CCN(CC)c1ccc2c(C)c(Cl)c(=O)oc2c1 | -10.5% | -6.5% | 8.7% | -0.1% | -8.2% | -24.3% | . | . | .
CC(C)Cc1ccc(C(C)/C=C2/CCC(CN3CCCCC3)C2=O)cc1 (stereo not drawn) | . | -20.1% | ? | 22.4µM* | 35.5µM* | -13.4% | -27.2% | -5.9% | ?
O=C(O)c1cc(N/N=C/c2ccc(-c3ccc(F)cc3)o2)ccc1Cl | -11.7% | -2.3% | ? | ? | -27.7% | -13.5% | . | . | .

Source: PubChem BioAssay
